# According to PubChem BioAssay AID2315 (National Center for Advancing Translational Sciences (NCATS), 2010):
# Screen size: about 290,000 compounds; about 27,000 (9.3%) were called active. What follows is part of a selection rich in actives, with near analogues and random picks from the rest. Unmarked numbers belong to inactive results. Cut-off read from the data, not from the text of the source: active = inhibition mostly above about 28% (no sharp cut-off); inactive = mostly below about 43%.
# Assay: A qHTS for Small Molecule Inhibitors of Shiga Toxin; note: 0% is about no effect
# Conditions: Vero cells, Shiga toxin protein synthesis inhibition reporter; at 38.7 µM, stronger effect = higher value
row,Structure (SMILES),inhibition
1,CC(=O)C(C)n1cnc2scc(-c3ccc(C)cc3)c2c1=O (centres undefined),-5.64%
2,Cc1ccc(NC(=S)NC(=O)/C=C/c2ccc(Cl)cc2)cc1,13%
3,Cc1cc(C)nc(N/N=C/c2ccncc2)n1,-5.35%
4,CC(=O)c1c(C)[nH]c(C(=O)COC(=O)c2cccc(S(=O)(=O)N(C)c3ccccc3)c2)c1C,8.98%
5,Cc1nn(Cc2ccc(Cl)cc2)c(Cl)c1/C=N/NC(=O)CNc1ccccc1F,-6.45%
6,CC(C)C[C@H](NC(=O)N1CC(=O)Nc2ccccc21)C(=O)N[C@H](Cc1ccccc1)C(=O)O,-3.7%
7,O=C1CCCC(O)=C1N=Nc1ccc2ncsc2c1,87.8% (active)
8,CCS(=O)(=O)N1Cc2ccccc2CC1C(=O)Nc1nc2ccc(F)cc2s1 (centres undefined),99.4% (active)
9,c1ccc(-c2csc(N3CCc4ccccc4C3)n2)cc1,57.4%
10,CCOC(=O)c1cc2n(c1N)-c1ccccc1C2=O,72.9% (active)
11,CC1(C(=O)O)CCC(C(=O)Nc2ccc(Cl)c(Cl)c2)C1(C)C (centres undefined),-2.66%
12,COCCNC(=S)N(CCc1c(C)[nH]c2ccc(C)cc12)Cc1cccnc1,3.9%
13,COc1ccc(C(=O)Nc2cc(C)c(NC(=O)c3ccccc3OC)cn2)cc1,37%
14,Oc1ccc(Br)cc1/C=N/Nc1ccccn1,66.3% (active)
15,COc1cc2c(cc1OC)CN(CC(=O)Nc1ccc(F)cc1)CC2,-6.84%
16,COc1ccc(CCNC(=O)NS(=O)(=O)c2ccc(C)cc2)cc1OC,4.27%
17,CCOc1ccccc1NS(=O)(=O)c1cc2c3c(c1)C(C)C(=O)N3CCC2 (centres undefined),-4.9%
18,Cc1cc(Cl)c2oc(C(=O)NC(C)c3ccncn3)c(C)c2c1 (centres undefined),14.6%
19,CCOC(=O)c1cc2ccccc2n1CC(=O)c1ccccc1,3.23%
20,CCC(C)NC(=O)C1c2ccccc2C(=O)N1Cc1ccccc1 (centres undefined),-8.49%
21,Nc1nc(SCC(=O)Nc2cc(C(F)(F)F)ccc2Cl)[nH]c(=O)c1NC(=O)c1ccco1,-1.11%
22,COc1ccc(C2/C=C\CN(C(=O)c3ccc(C)cc3)C(Cc3ccccc3)C(=O)N2Cc2ccc(F)cc2)cc1 (centres undefined),16.3%
23,COc1cccc(OCc2nnc3n2N=C(c2ccccc2)C(CC(=O)O)S3)c1 (centres undefined),-9.17%
24,CN(c1ccc(OCC(=O)O)cc1)S(=O)(=O)c1ccc2ccccc2c1,-4.36%
25,COC(=O)c1ccc(NC(=O)CSc2nncn2-c2cccnc2)cc1,29.9%

row,Structure (SMILES),inhibition
1,CCN(CC)S(=O)(=O)c1ccc(N2CC(C(=O)NCc3cccnc3)CC2=O)cc1 (centres undefined),-5.91%
2,Cc1cc(C)nc(NC(=O)Nc2ccccc2C(F)(F)F)n1,59.8% (active)
3,C=CCNC(=O)COc1coc(CN2CCN(Cc3ccccc3)CC2)cc1=O,-1.93%
4,COC(=O)c1ccc(NC(=O)CSc2nnc(C3CC3)n2C)cc1,17.5%
5,COc1ccc(N2CCN(S(=O)(=O)CCNC(=O)C34CC5CC(CC(C5)C3)C4)CC2)cc1,-1.41%
6,O=C(Nc1ccc([N+](=O)[O-])cc1)C1(c2ccccc2)CCOCC1,-4.2%
7,CCn1cc(CN2CCC(C(=O)Nc3cccc(-c4cccc(Cl)c4)c3)CC2)cn1,-25.7%
8,CSc1ccccc1N1CCN(CCCCCC(=O)NC2CCCc3ccccc32)CC1 (centres undefined),-5.33%
9,Cc1csc(=NC(=O)c2ccccc2)n1CCO,-11%
10,N#Cc1ccc(S(=O)(=O)NCC(=O)OCC(=O)NCCc2ccccc2)cc1,-5.8%
11,S=C(NNC(=S)NC1CC2CCC1C2)NC1CC2C=CC1C2 (centres undefined),38%
12,Cc1ccc(N2CC(C(=O)Nc3ccc(S(=O)(=O)N4CCCC4)cc3)CC2=O)cc1C (centres undefined),-5.32%
13,CC(C)Sc1ncnc2c1cnn2-c1ccccc1,96.6% (active)
14,N#CCc1ccc(NC(=O)c2ccccc2C(=O)Nc2ccc(CC#N)cc2)cc1,57.5% (active)
15,COc1ccc(-c2noc(CCCC(=O)NC3CCCC3)n2)cc1OC,-6.44%
16,COc1cc(CNCc2ccc3c(c2)OCO3)c([N+](=O)[O-])cc1OC,16.9%
17,CCOc1ccc2nc(Nc3nc4ccc(NC(C)=O)cc4s3)sc2c1,50.5%
18,O=C(c1cccc(Cl)c1)N1CCN(Cc2ccccc2)CC1,-19.8%
19,O=C(CSc1nnc(-c2c[nH]c3ccccc23)o1)c1ccccc1,22.5% (active)
20,CCOC(=O)c1cc2cc3ccccc3cc2oc1=O,43.1% (active)
21,O=S(=O)(NCC1CC1)c1ccc(F)c(Cl)c1,1.18%
22,CC(=O)c1ccc(NC(=O)Nc2ccc([N+](=O)[O-])cc2C)cc1,-6.96%
23,Oc1ccccc1N1CCN(C(=S)NCc2ccccc2)CC1,76.8% (active)
24,COc1ccccc1/C=C/C(=O)NC1CC2CCC1C2 (centres undefined),12.2%
25,CN1CCN(c2ccc(S(=O)(=O)N3CCCCC3)cc2NC(=O)Cc2ccccc2F)CC1,-8%

row,Structure (SMILES),inhibition
1,O=C(c1ccccc1F)N(Cc1ccccc1)Cc1ccccc1,18%
2,Cc1ccccc1CNC(=O)CCC(=O)N1Cc2ccccc2Oc2ncccc21,13.6%
3,OCCCN1c2ccccc2Nc2nnc(-c3ccccc3)cc21,57.2% (active)
4,COc1ccc(-c2nnc3ccc(SCc4ccccc4)nn23)cc1,9.35%
5,O=C(NC1CC1)C(Cc1ccccc1)NS(=O)(=O)c1ccccc1F (centres undefined),-4.61%
6,Cc1ccc(CNC(=O)C(=O)c2cn(CC(=O)N3CCOCC3)c3ccccc23)cc1,79.4% (active)
7,c1ccc(-c2cnc(CN3CCN(c4ccccc4)CC3)o2)cc1,-3.91%
8,CCCc1cc(-c2nc(-c3ccc(C)cc3)cs2)ccn1,68% (active)
9,COc1cccc(C(=O)c2sc3nc(-c4ccccc4)cc(C(F)(F)F)c3c2N)c1,-1.9%
10,Cc1ccccc1NC(=O)Cn1cc(C(=O)C2CC2)c2ccccc21,14.9%
11,CC1Cc2cc(/C(O)=C3\C(=O)C(=O)N(Cc4cccnc4)C3c3ccccc3F)ccc2O1 (centres undefined),-7.46%
12,O=S(=O)(Cc1noc(-c2ccc(OC(F)(F)F)cc2)n1)c1ccc(F)cc1,60.4%
13,COc1ccc(CCNC(=O)C2CCCN2C(=O)Nc2ccccc2)cc1OC (centres undefined),9.89%
14,Cc1ccc(S(=O)(=O)Nc2ccc3ncccc3c2)cc1,-8.08%
15,Cn1nccc1NS(=O)(=O)c1ccc(F)cc1,160% (active)
16,CSCCC(Nc1nc2ccccc2s1)C(=O)O (centres undefined),-3.96%
17,Cn1nccc1C(=O)N1CCCC(C(=O)c2ccc(Oc3ccccc3)cc2)C1 (centres undefined),-15.3%
18,CCOC(=O)c1c(-c2ccccc2)oc2cc(Br)c(O)cc12,-8.35%
19,COC(=O)c1ccccc1NC(=O)C1(S(=O)(=O)c2ccc(Cl)cc2)CC1,-19.5%
20,CCN(C(=O)C1CCCN(c2nc(-c3ccc(OC)cc3)no2)C1)c1ccc(OC)cc1 (centres undefined),9.76%
21,Cc1ccc(-n2c(SCC(=O)NCCC3=CCCCC3)nc3n[nH]c(C)c3c2=N)cc1Cl,-4.66%
22,CCCC(=O)N1CCC(CCC(=O)NC2CC2)CC1,14.8%
23,O=C(NCc1ccccc1Cl)c1csc2c1CCCCC2,11.2%
24,COc1ccc(N2CCN(C(=O)c3cn(C)c4ccc(S(=O)(=O)N5CCOCC5)cc4c3=O)CC2)cc1,-3.12%
25,Cc1ccc(NS(=O)(=O)c2cn(C)c(=O)n(C)c2=O)c(C)c1,3.31%

row,Structure (SMILES),inhibition
1,CCCCOc1ccc(-c2nnc(-c3ccco3)o2)cc1,85.9% (active)
2,O=C(CSc1nnnn1-c1ccc2c(c1)CCC2)Nc1ccc2c(c1)OCCO2,33.4%
3,O=C(c1ccccc1)N1CCC(CC2CC(c3ccc(Cl)cc3)=NO2)(C(=O)NCC2CCCCC2)CC1 (centres undefined),-0.8%
4,C/C(=N\OCC(=O)Nc1ccc(Br)cc1)c1cccs1,40.3%
5,COc1ccccc1CC(=O)Nc1ccc(S(=O)(=O)N2CCCC2)cc1,-2.78%
6,Cc1ccc(NC(=S)N2CCCC(c3ccccc3)=N2)cc1,-2.73%
7,CN(CC(=O)Nc1ccc(N2CCOCC2)cc1)CC(=O)Nc1ccccc1[N+](=O)[O-],-10.3%
8,O=C(Nc1ccn(Cc2ccccc2)n1)c1cccc(F)c1,63.4% (active)
9,O=C(COC(=O)c1ccc2c(c1)OCCO2)NCc1ccccc1,19.3%
10,CCc1cccc(NC(=O)C2CCCN(S(=O)(=O)c3ccc4[nH]c(=O)ccc4c3)C2)c1 (centres undefined),-5.44%
11,O=[N+]([O-])c1ccc(O)c(/C=N/Nc2ccccc2[N+](=O)[O-])c1,33.7% (active)
12,NNC(=O)c1cccc(COCC(F)(F)C(F)F)c1,-2.2%
13,CCN1CCN(C2CCCCC2NS(=O)(=O)c2ccc(Cl)cc2)CC1 (centres undefined),-12.5%
14,CC(C)C(=O)Nc1ccc(C(=O)NNC(=O)c2cccs2)cc1,28.6%
15,COc1cccc(-c2coc3cc4oc(=O)c(CC(=O)O)c(C)c4cc23)c1,5.32%
16,O=C(Nc1cccc2cccnc12)C(F)(F)F,-8.11%
17,COc1ccc(NC(=O)CN2C(=O)CSC2=O)cc1,-1.96%
18,Cc1cccnc1NC(=O)Cn1c(=O)oc2ccccc21,30.2%
19,CN1CCN(S(=O)(=O)c2ccc(NC(=O)c3ccco3)cc2)CC1,47.4%
20,COc1ccc(CNC(=O)c2c[nH]c3c(OC)cc(OC)cc3c2=O)cc1,-11.7%
21,CCCCOC(=O)Nc1nccs1,7.37% (active)
22,Cc1ccc(C(=O)NC(=S)NCCN2CCOCC2)cc1,57.3% (active)
23,COc1cccc(-n2c(=S)sc3c(=O)n(-c4ccccc4OC)c(SCC4OCCO4)nc32)c1,-11.3%
24,Cc1ccc(N2C(=O)CC(NCc3ccc4c(c3)OCO4)C2=O)cc1Cl (centres undefined),110% (active)
